In PubChem BioAssay (NCI):
The panel holds about 79,000 compounds, 15% with a hit somewhere; the sample as a whole holds those more often. Values without a mark were called inactive. Active and inactive are the calls of the source. Rule as the data show it: active = growth inhibition above about 70%; inactive = the rest.

Assays:
[1] = NCI Yeast Anticancer Drug Screen. Data for the rad50 strain (AID 155);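 also: 0% = growth of vehicle-only cultures of the same strain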; settings: S. cerevisiae rad50 strain growth inhibition; at 50.0 µM; stronger effect = higher value
Summary of the method: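 Relative growth inhibition (compound vs vehicle) was measured in yeast with a defined repair-gene alteration.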

[2] = NCI Yeast Anticancer Drug Screen. Data for the mec2-1 strain (AID 157); settings: S. cerevisiae mec2-1 strain, at 50.0 µM, stronger effect = higher value
Summary of the method: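 Cells of the genetically defined mec2-1 yeast strain are incubated with test compound. Inhibition of growth is calculated against vehicle-treated controls.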

[3] = NCI Yeast Anticancer Drug Screen. Data for the sgs1 mgt1 strain (AID 161);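 also: 0% = growth of cultures given vehicle only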; settings: S. cerevisiae sgs1 mgt1 strain, at 50.0 µM, stronger effect = higher value
Summary of the method: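 Genetically altered yeast, compound exposure, growth inhibition relative to vehicle.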

[4] = NCI Yeast Anticancer Drug Screen. Data for the cln2 rad14 strain (AID 165);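 also: 0% = growth equal to vehicle treated cultures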; settings: S. cerevisiae cln2 rad14 strain, at 50.0 µM, stronger effect = higher value
Summary of the method: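 The screen exposed genetically defined yeast (cln2 rad14) to test compounds and scored growth inhibition relative to vehicle-treated controls.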

[5] = NCI Yeast Anticancer Drug Screen. Data for the bub3 strain (AID 167); settings: S. cerevisiae bub3 mutant strain, at 50.0 µM, stronger effect = higher value
Summary of the method: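 Screening used yeast with an engineered genetic alteration affecting cell cycle control. Compound-exposed cultures were compared with vehicle cultures, and reduced growth was taken as inhibition.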

[6] = NCI Yeast Anticancer Drug Screen. Data for the mlh1 rad18 strain (AID 175); settings: S. cerevisiae mlh1 rad18 strain growth inhibition; at 50.0 µM; stronger effect = higher value
Summary of the method: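 Compound-treated yeast growth, normalised to vehicle controls. Strain bears defined DNA repair mutations.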

Row | SMILES | growth inhibition [1] | growth inhibition [2] | growth inhibition [3] | growth inhibition [4] | growth inhibition [5] | growth inhibition [6]
1 | C(=N\N1CCN(/N=C/c2cccc3ccccc23)CC1)/c1cccc2ccccc12 | 16.2% | 6.85% | 19% | 18.5% | -0.65% | 3.4%
2 | OCC(O)C(O)C(OC1OC(CO)C(O)C(O)C1O)C(O)CO (stereo unspecified) | -1.05% | 37.8% | 26.9% | -2.2% | 13.8% | -3.2%
3 | CCOc1c(OC)cc(-c2nnc(SCCN(CC)CC)o2)cc1OC | 11.4% | 0.35% | 7.1% | 16.7% | 0.15% | -7.05%
4 | CC(C)(O)CCc1ccccc1 | -7.75% | -29.3% | -14.2% | 14.8% | -19.3% | 6.6%
5 | CCC1CNCCC1CC(=O)O (stereo unspecified) | 7.95% | -12.8% | -2.05% | 24.8% | -1.2% | -22.2%
6 | COc1ccc(C2C(C(=O)NCc3ccccc3)=C(C)NC(C)=C2C(=O)NCc2ccccc2)cc1OC | -1.8% | -4.5% | -23.6% | 8.4% | 3.35% | 16.9%
7 | CC(C)(C)c1ccc(C(C)(C)C)c(=O)[nH]1 | -32.1% | -19.1% | -12.3% | -41.5% | -6.1% | 5.65%
8 | CC1(C)Oc2ccc(NC(=O)CCC(N)C(=O)O)cc2O1 (stereo unspecified) | -28.2% | -52.7% | -1% | 11.5% | 16.5% | -18.1%
9 | CC1(C)CCC2(C(=O)OC3OC(CO)C(O)C(O)C3O)CCC3(CO)C(=CCC4C5(C)CC(O)C(O)C(C)(C(=O)OC6OC(CO)C(O)C(O)C6O)C5CCC43C)C2C1 (stereo unspecified) | 2.3% | 4.45% | 17.6% | 23.2% | 19.3% | -92.2%
10 | Brc1cc(Br)cc(-c2nnc(-c3ccc4ccccc4c3)o2)c1 | -3.5% | -20.8% | -2.45% | 3.25% | 3% | 4.55%
11 | C=CC(O)CCCCCC (stereo unspecified) | -4.9% | -27.8% | -22.4% | -5.1% | -10.2% | -20.7%
12 | O=[N+]([O-])c1ccc(Br)cc1 | -6.5% | -14.2% | 17.7% | 16.2% | -2.3% | 19.2%
13 | N#CCCOCCSCCC#N | 3% | 5.15% | -5.95% | -5.45% | 1% | -1.8%
14 | CC(C)(C)CC(C)(C)c1ccc(OCCOc2ccc([N+](=O)[O-])cc2N)cc1 | 56.5% | 11.1% | 41.6% | 4% | 4.9% | 26.1%
15 | CCN(CC)C(COC(=O)Nc1ccccc1)COC(=O)Nc1ccccc1 | 1.85% | -2.3% | 0.6% | -13.8% | -18.9% | 3.05%
16 | CCCCCCCCCCCCCCCc1nnc(SC)s1 | -22.6% | -39% | -14.9% | 15.3% | -3.15% | 11.2%
17 | O=C(OCC(Cl)(Cl)Cl)N1[C@H]2C3=C(CCC3)[C@@H]([C@H]3O[C@H]32)N1C(=O)OCC(Cl)(Cl)Cl | -38.8% | -8.35% | -1.9% | 20.7% | 10% | 2.3%
18 | COc1cccc2c1C(=O)c1c(C)c(C)c(C)c(C)c1-2 | 3.3% | 6% | 3.05% | -1.7% | 14.6% | -10.1%
19 | O=C(N/C=C\NC(=O)Nc1cccc(Cl)c1)Nc1cccc(Cl)c1 | 40.8% | 16.1% | 15.8% | 15.8% | -1.95% | 18.8%
20 | CCOC(=O)C(O)(NC(=O)c1ccc(F)cc1)C(F)(F)F (stereo unspecified) | 12.2% | 1.85% | -9.9% | 17.1% | -10.2% | -23.9%
21 | CCCCC(C)NC=O (stereo unspecified) | 31.4% | 13% | 3.9% | 9% | 14.4% | 24.6%

Row | SMILES | growth inhibition [1] | growth inhibition [2] | growth inhibition [3] | growth inhibition [4] | growth inhibition [5] | growth inhibition [6]
22 | NC(=O)C(CCN1CCCCC1)c1ccccc1 (stereo unspecified) | 27.2% | -7.35% | 7.75% | 9.5% | 5.45% | 24.8%
23 | O=C(O)CN1CCSc2ccccc2CN(CC(=O)O)CCSc2ccccc2C1 | 4.5% | 3.1% | -2.6% | -32% | 12.7% | -8%
24 | COc1cc([C@H]2c3[nH]c4ccccc4c3C[C@H]3COC(=O)N32)cc(OC)c1O | 56.5% | 9.85% | 25% | 12.1% | 18.9% | 51.9%
25 | Cc1cc(=O)c2ccccc2o1 | -5.15% | -7.75% | -1.3% | -0.1% | -18.9% | -13.7%
26 | CS(=O)CC1OC2OC3C(CO)OC(OC4C(CO)OC(OC5C(CO)OC(OC6C(CO)OC(OC7C(CO)OC(OC8C(CO)OC(OC1C(O)C2O)C(O)C8O)C(O)C7O)C(O)C6O)C(O)C5O)C(O)C4O)C(O)C3O (stereo unspecified) | -1.9% | -17.4% | -8.55% | -21.4% | -8% | 10.2%
27 | CN1CN(C)C(c2ccncc2)=C1c1ccncc1 | -36% | -47.5% | -29.9% | -0.5% | -58.3% | -19.5%
28 | COC(=O)C1=NNC(c2ccc(C)cc2)C1 (stereo unspecified) | 1.75% | -2.25% | -0.95% | -0.3% | -16% | 2.85%
29 | CCC(=O)Oc1c2ccsc2c(OC(=O)CC)c2ccsc12 | 29.1% | 6.6% | 32.1% | -3.2% | 29.4% | 13.7%
30 | CCN(CC)C(=O)CCC1CCCCC1 | -35% | -18.9% | -11.9% | -39.3% | -14.1% | -23.5%
31 | COc1cccc(NC(=S)NC(=O)c2ccccc2)c1 | 82% (active) | 60.8% | 96.2% (active) | 37% | 95.6% (active) | 45.7%
32 | N#CC1=C(N2CCCC2)NC(=O)CC1=O | 0% | -4.4% | -0.6% | 35.6% | 7.2% | 1.4%
33 | CN(C)c1ccc(Cc2ccc(N(C)C)cc2)cc1 | -4.1% | -6.3% | -16.9% | -23.6% | 10.4% | 7%
34 | COc1nc2c(c(=O)n1C)N(C(C)=O)C1C(N2)OCC(OC(C)=O)C1OC(C)=O (stereo unspecified) | -13.4% | 8.65% | -2.55% | 5.45% | -7.6% | -32.1%
35 | Nc1cccc2cccc(N)c12 | 51.9% | 2.1% | 41.5% | 15.3% | 9.65% | 45%
36 | BrCC1=CC(c2ccccc2)(c2ccccc2)c2ccccc21 | 96.2% (active) | 97% (active) | 97.3% (active) | 94.3% (active) | 96.2% (active) | 96.1% (active)
37 | NC(=O)N/N=C/c1ccccc1N | 5.85% | -6.75% | 0.95% | -22.1% | -8.65% | -2.7%
38 | O=C(O)CCN(CCC(=O)O)S(=O)(=O)c1ccccc1 | -4.55% | -43.4% | -4.65% | -103% | -17.6% | 22.9%
39 | CN(C)S(=O)(=O)C(c1ccccc1)C(O)(c1ccccc1)c1ccc(Cl)cc1 (stereo unspecified) | 72.1% (active) | 45.5% | 54.1% | 22.9% | 16.8% | 57%
40 | CCN(CC)CC(O)C=O (stereo unspecified) | 10.6% | -6.7% | -3.85% | 3.85% | -9.5% | 6.7%
41 | O=C(O)c1cc(/C=C/c2ccccc2)ccc1[N+](=O)[O-] | -11.2% | 25.5% | 7.5% | -33.6% | -5.8% | -3.1%
